Several values for one entry are separate records, joined by “and”; a condition that tells them apart may be missing. Equal entries are not always repeated. Values without a mark were called inactive. Results filed as inconclusive are left out. Entries that show only a call come without a potency. Activity calls are given as the source filed them. Unless noted, calls come from the whole dose curve; as a rule, active = well fitted curve in the direction sought with a large enough effect in the repeat runs; inconclusive = weak or mixed curves; inactive = no such curve, though single readings can be large; an effect the other way counts as inactive or inconclusive.
Columns and labels:
[1] = qHTS assay to identify small molecule antagonists of the androgen receptor (AR) signaling pathway using the MDA cell line in the presence of 0.5 nM R1881 - cell viability counter screen (AID 1259242); conditions: MDA-kb2 viability, CellTiter-Fluor protease fluorescence, 16 h; series mostly up to 92.4 µM; note: nearly all actives have a fitted effect of over 45% in size; note: potency is the fitted concentration of half-maximal effect
Procedure, shortened: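 MDA-kb2 cells (human breast carcinoma, stably carrying MMTV-luciferase reporter) were exposed to compounds with 0.5 nM R1881 (final) for 16 hr at 37C, 0% CO2; viability then read as live-cell protease fluorescence (CellTiter-Fluor, 30 min) in the same wells.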

[2] = molecular target: Androgen receptor (Homo sapiens) (UniProt P10275); experiment: qHTS assay to identify small molecule antagonists of the androgen receptor (AR) signaling pathway using the MDA cell line in the presence of 0.5 nM R1881 (AID 1259243); conditions: MDA-kb2 MMTV-luciferase, R1881 0.5 nM, 16 h; series mostly up to 92.4 µM; note: nearly all actives have a fitted effect of over 50% in size; note: potency is the fitted concentration of half-maximal effect
Androgen receptor (Homo sapiens), sequence (P10275 whole entry, looked up): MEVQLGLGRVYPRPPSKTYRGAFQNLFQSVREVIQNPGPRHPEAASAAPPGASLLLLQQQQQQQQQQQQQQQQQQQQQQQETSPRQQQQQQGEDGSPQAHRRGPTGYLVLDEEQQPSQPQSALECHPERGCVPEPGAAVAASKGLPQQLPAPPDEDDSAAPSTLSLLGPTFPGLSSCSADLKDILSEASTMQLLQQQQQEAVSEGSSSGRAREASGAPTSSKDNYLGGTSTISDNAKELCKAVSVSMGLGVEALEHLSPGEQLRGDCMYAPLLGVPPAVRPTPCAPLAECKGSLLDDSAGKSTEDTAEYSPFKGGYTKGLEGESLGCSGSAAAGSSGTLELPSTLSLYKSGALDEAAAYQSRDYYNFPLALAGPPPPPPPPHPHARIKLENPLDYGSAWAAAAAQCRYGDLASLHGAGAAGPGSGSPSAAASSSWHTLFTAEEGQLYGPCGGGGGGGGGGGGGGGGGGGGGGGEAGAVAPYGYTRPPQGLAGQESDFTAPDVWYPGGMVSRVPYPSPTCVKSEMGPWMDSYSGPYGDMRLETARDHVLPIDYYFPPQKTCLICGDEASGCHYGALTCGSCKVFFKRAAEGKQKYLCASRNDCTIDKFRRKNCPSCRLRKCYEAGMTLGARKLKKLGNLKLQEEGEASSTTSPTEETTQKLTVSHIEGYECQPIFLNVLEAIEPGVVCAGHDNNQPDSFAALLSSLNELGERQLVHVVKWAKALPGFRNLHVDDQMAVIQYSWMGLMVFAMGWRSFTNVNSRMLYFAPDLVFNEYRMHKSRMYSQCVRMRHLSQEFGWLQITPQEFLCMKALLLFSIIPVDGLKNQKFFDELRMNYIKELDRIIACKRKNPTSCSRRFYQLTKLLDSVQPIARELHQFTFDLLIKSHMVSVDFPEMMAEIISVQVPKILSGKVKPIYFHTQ
Procedure, shortened: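 MDA-kb2 human breast carcinoma cells carrying an MMTV-luciferase reporter (AR- and GR-responsive) were plated, rested 5 hr at 37C, dosed with compounds, then stimulated with 0.5 nM R1881 (final) for 16 hr; luminescence was read after ONE-Glo.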

[3] = qHTS assay to identify small molecule phospholipidosis (PLD) inducers (AID 1259344; active = well fitted curve in the direction sought with a large enough effect; an effect the other way counts as inactive or inconclusive); conditions: HepG2 phospholipidosis, LipidTOX Red imaging, 24 h; series mostly up to 38.3 µM
Procedure, shortened: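 Fluorescent phospholipid staining (LipidTOX Red) measured by automated microscopy in fixed HepG2 cells after 24 h treatment; nuclei counterstained with Hoechst 33342; amiodarone as reference inducer.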

[4] = qHTS assay to identify small molecule HDAC inhibitors (AID 1259364); conditions: HCT-116 HDAC-Glo I/II luminescence, 2 h; series mostly up to 92.4 µM; note: nearly all actives have a fitted effect of over 45% in size; note: potency is the fitted concentration of half-maximal effect
Procedure, shortened: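 Wild-type HCT-116 cells were plated overnight, exposed to compounds for 2 h at 37 °C, then given HDAC-Glo class I/II luminogenic reagent for 30 min at room temperature before luminescence was read.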

[5] = qHTS assay to identify small molecule HDAC inhibitors - cell viability counter screen (AID 1259365); conditions: HCT-116 viability, CellTiter-Glo ATP luminescence, 2 h; series mostly up to 92.4 µM; note: nearly all actives have a fitted effect of over 50% in size; note: potency is the fitted concentration of half-maximal effect
Procedure, shortened: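 Wild-type HCT-116 cells, 1,500/well, cultured overnight, then compound-treated 2 h at 37 C. Viability measured as ATP luminescence with CellTiter-Glo after 30 min at room temperature.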

[6] = qHTS assay to identify small molecule agonists of the sonic hedgehog signaling (Shh) pathway - cell viability counter screen (AID 1259366); conditions: NIH/3T3 Gli1-Luc viability, CellTiter-Fluor, 24 h; series mostly up to 92.4 µM; note: nearly all actives have a fitted effect of over 50% in size; note: potency is the fitted concentration of half-maximal effect
Procedure, shortened: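 NIH/3T3-derived Gli1-Luc reporter cells, 2,000 per well, received compound after 4 h and were treated about 23 h at 37C. Viability measured in the same wells by CellTiter-Fluor fluorescence after 1 h.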

[7] = qHTS assay to identify small molecule antagonists of the sonic hedgehog signaling (Shh) pathway - cell viability counter screen (AID 1259367); conditions: NIH/3T3 Gli1-Luc viability, CellTiter-Fluor, 24 h; series mostly up to 92.4 µM; note: nearly all actives have a fitted effect of over 55% in size; note: potency is the fitted concentration of half-maximal effect
Procedure, shortened: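 Using CellTiter-Fluor, viability of Gli1-Luc reporter 3T3 cells is read by fluorescence in the wells used for the Shh luciferase assay. Treatment lasts 23 hr with conditioned medium, then reagent 1 hr at 37C.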

[8] = qHTS assay to identify small molecule agonists of the sonic hedgehog signaling (Shh) pathway (AID 1259368; calls by dose curve; note: nearly all actives have a fitted effect of over 15% in size); conditions: NIH/3T3 Gli1-Luc reporter, luciferase, 24 h; series mostly up to 92.4 µM
Procedure, shortened: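 NIH/3T3-derived 3T3Gli1-Luc cells carrying a stably integrated Gli1 response element–firefly luciferase reporter were plated, left 4 hr at 37 C, then given compounds in DMSO for 24 hr. Luminescence was read 30 min after adding luciferase reagent.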

[9] = qHTS assay to identify small molecule antagonists of the sonic hedgehog signaling (Shh) pathway (AID 1259369; calls by dose curve; note: nearly all actives have a fitted effect of over 45% in size; note: potency is the fitted concentration of half-maximal effect); conditions: NIH/3T3 Gli1-Luc reporter, Shh antagonist, luminescence 24 h; series mostly up to 92.4 µM
Procedure, shortened: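 NIH/3T3-derived 3T3Gli1-Luc cells with stably integrated Gli1-Luc reporter were preincubated 4hr at 37 C, then given compounds in DMSO plus Shh conditioned medium and incubated 24hr. Firefly luciferase luminescence read after 30min reagent at room temperature.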

[10] = molecular target: Estrogen receptor (Homo sapiens) (UniProt P03372); experiment: qHTS assay to identify small molecule antagonists of the estrogen receptor alpha (ER-alpha) signaling pathway using the BG1 cell line in the presence of 0.1 nM 17-beta-estradiol (AID 1259244); conditions: VM7Luc4E2 (BG1) ERE-luciferase, antagonist mode, 0.1 nM E2, 22 h; series mostly up to 92.4 µM; note: nearly all actives have a fitted effect of over 50% in size; note: potency is the fitted concentration of half-maximal effect
Estrogen receptor (Homo sapiens), sequence (P03372 whole entry, looked up): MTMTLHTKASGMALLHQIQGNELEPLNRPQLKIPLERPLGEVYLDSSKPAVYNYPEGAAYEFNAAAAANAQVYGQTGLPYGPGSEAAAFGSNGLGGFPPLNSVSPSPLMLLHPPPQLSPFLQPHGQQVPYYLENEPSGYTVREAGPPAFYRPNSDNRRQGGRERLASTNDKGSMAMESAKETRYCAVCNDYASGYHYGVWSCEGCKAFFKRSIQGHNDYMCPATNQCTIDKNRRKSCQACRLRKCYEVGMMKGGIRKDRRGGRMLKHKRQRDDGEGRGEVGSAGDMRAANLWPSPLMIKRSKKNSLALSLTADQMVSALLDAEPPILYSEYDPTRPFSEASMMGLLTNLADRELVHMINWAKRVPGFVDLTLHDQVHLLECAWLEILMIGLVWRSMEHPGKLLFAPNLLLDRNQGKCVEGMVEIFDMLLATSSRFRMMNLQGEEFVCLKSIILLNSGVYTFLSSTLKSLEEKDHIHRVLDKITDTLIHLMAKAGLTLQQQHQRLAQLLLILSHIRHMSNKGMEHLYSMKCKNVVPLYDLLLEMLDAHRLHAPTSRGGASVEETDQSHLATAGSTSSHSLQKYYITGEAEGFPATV
Procedure, shortened: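 VM7Luc4E2 cells (endogenous full-length ER-alpha, stable 4xERE-luciferase) were grown 5 days in phenol red-free medium with charcoal-stripped FBS, then exposed 22 h at 37C to compounds plus 0.1 nM (final) 17beta-estradiol; ONE-Glo luminescence read-out.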

CCCSP(=O)(OCC)SCCC
Potency [1]: inactive
Potency [2]: inactive
Potency [3]: inactive
Potency [4]: inactive
Potency [5]: inactive
Potency [6]: inactive
Potency [7]: inactive
Potency [8]: inactive
Potency [9]: inactive

CN(C)CCc1c[nH]c2ccc(O)cc12
Potency [1]: inactive
Potency [2]: inactive
Potency [3]: inactive
Potency [4]: inactive
Potency [5]: inactive
Potency [7]: 59.7 µM (active)
Potency [8]: inactive
Potency [9]: 8.43 µM (active)

COP(N)(=S)OC
Potency [1]: inactive
Potency [2]: inactive
Potency [10]: inactive
Potency [5]: inactive
Potency [6]: inactive
Potency [7]: inactive
Potency [8]: inactive
Potency [9]: inactive

CC(=O)/C=C/c1ccc2c(c1)OCO2
Potency [1]: inactive
Potency [2]: 68.9 µM (active)
Potency [4]: 27.4 µM (active)
Potency [5]: inactive
Potency [9]: 17.3 µM (active)

CCCCCCCCCC[N+](C)(C)CCCCCCCCCC
Potency [1]: 54.5 µM (active)
Potency [10]: 30.6 µM (active)
Potency [3]: inactive
Potency [5]: 68.6 µM (active)
Potency [6]: 21.7 µM (active)
Potency [7]: 13.7 µM (active)
Potency [8]: inactive
Potency [9]: 0.969 µM (active)

COc1ccc(/C(=C/C(=O)N2CCOCC2)c2ccc(Cl)cc2)cc1OC
Potency [1]: inactive
Potency [2]: 1.54 µM (active)
Potency [5]: inactive
Potency [8]: inactive

Cc1cccc(OP(=O)(Oc2cccc(C)c2)Oc2cccc(C)c2)c1
Potency [1]: inactive
Potency [2]: inactive
Potency [4]: inactive
Potency [5]: inactive
Potency [6]: inactive
Potency [7]: inactive
Potency [8]: inactive

CCN(CC)c1c([N+](=O)[O-])cc(C(F)(F)F)c(N)c1[N+](=O)[O-]
Potency [1]: inactive
Potency [2]: 27.3 µM (active)
Potency [4]: inactive
Potency [5]: inactive
Potency [6]: inactive
Potency [7]: inactive
Potency [8]: inactive
Potency [9]: 9.69 µM (active)

C[C@]12Cc3nonc3C[C@@H]1CC[C@@H]1[C@@H]2CC[C@@]2(C)[C@H]1CC[C@]2(C)O
Potency [1]: inactive
Potency [2]: 21.1 µM (active)
Potency [4]: inactive
Potency [5]: inactive
Potency [7]: inactive
Potency [8]: inactive

COc1ccc(OC)c(CC(C)N)c1 (configuration not stated)
Potency [1]: inactive
Potency [10]: inactive
Potency [3]: inactive
Potency [5]: inactive
Potency [6]: inactive
Potency [7]: inactive
Potency [8]: inactive
Potency [9]: inactive

CCCCOP(=O)(CCCC)OCCCC
Potency [1]: inactive
Potency [2]: inactive
Potency [5]: inactive
Potency [8]: inactive
Potency [9]: inactive

C[C@@H]1O[C@@H](O[C@@H]2C=C3CC[C@@H]4[C@H](CC[C@]5(C)[C@@H](c6ccc(=O)oc6)CC[C@]45O)[C@@]3(C)CC2)[C@H](O)[C@H](O)[C@H]1O
Potency [1]: inactive
Potency [2]: inactive
Potency [4]: inactive
Potency [5]: inactive
Potency [7]: inactive

C[C@]12CC[C@H](O)C[C@H]1CC[C@@H]1[C@@H]2C[C@@H](O)[C@]2(C)[C@@H](C3=CC(=O)OC3)CC[C@]12O
Potency [1]: inactive
Potency [2]: inactive
Potency [4]: inactive
Potency [5]: inactive
Potency [6]: inactive
Potency [7]: inactive
Potency [9]: inactive

N#CCCSCCC#N
Potency [1]: inactive
Potency [2]: inactive
Potency [10]: inactive
Potency [5]: inactive
Potency [8]: inactive
Potency [9]: inactive

CCC(C)c1cc([N+](=O)[O-])cc([N+](=O)[O-])c1OC(=O)C=C(C)C (configuration not stated)
Potency [1]: 61.1 µM (active)
Potency [2]: 54.5 µM (active)
Potency [4]: inactive
Potency [5]: inactive
Potency [8]: inactive
Potency [9]: 9.69 µM (active)

C[CH2][Hg][N]1C(=O)C2C(C1=O)C1(Cl)C(Cl)=C(Cl)C2(Cl)C1(Cl)Cl (configuration not stated)
Potency [1]: 13 µM (active)
Potency [2]: 7.3 µM (active)
activity change, negative = cytotoxicity [5]: -3.87% [at 19 µM]
Potency [6]: 7.3 µM (active)
activity change [8]: -11.5% [at 18.9 µM, stronger effect = higher value]
Potency [9]: 14.6 µM (active)

COC12CC[C@@]3(C[C@@H]1C(C)(O)C(C)(C)C)[C@H]1Cc4ccc(O)c5c4[C@@]3(CCN1CC1CC1)[C@H]2O5 (some centres not stated)
Potency [1]: 54.1 µM (active)
Potency [10]: 24.2 µM (active)
Potency [3]: inactive
Potency [4]: inactive
Potency [5]: inactive
Potency [6]: 24.2 µM (active)
Potency [7]: 17.1 µM (active)

CC[C@H](C)[C@H]1O[C@]2(C=C[C@@H]1C)C[C@@H]1C[C@@H](C/C=C(\C)[C@@H](O[C@H]3C[C@H](OC)[C@@H](O[C@H]4C[C@H](OC)[C@@H](O)[C@H](C)O4)[C@H](C)O3)[C@@H](C)/C=C/C=C3\CO[C@@H]4[C@H](O)C(C)=C[C@@H](C(=O)O1)[C@]34O)O2
Potency [1]: 36.1 µM (active)
Potency [10]: 22.8 µM (active)
Potency [3]: inactive
Potency [4]: inactive
Potency [5]: inactive
Potency [6]: 36.1 µM (active)
Potency [8]: inactive
Potency [9]: 16.1 µM (active)

CC(C)C(=O)Cl
Potency [1]: inactive
Potency [2]: inactive
Potency [4]: inactive
Potency [5]: inactive
Potency [6]: inactive
Potency [7]: inactive
Potency [8]: inactive
Potency [9]: inactive

N#CSCSC#N
Potency [1]: 62.5 µM (active)
Potency [2]: 49.6 µM (active)
Potency [5]: inactive
Potency [6]: 11.1 µM (active) and 6.79 µM (active)
Potency [7]: 12.5 µM (active) and 13.5 µM (active)
Potency [8]: inactive
Potency [9]: 2.79 µM (active) and 2.41 µM (active)

CCOC(=O)c1ccccc1S(=O)(=O)NC(=O)Nc1nc(Cl)cc(OC)n1
Potency [1]: inactive
Potency [2]: inactive
Potency [10]: inactive
Potency [5]: inactive
Potency [7]: inactive
Potency [8]: inactive
Potency [9]: inactive

O=[N+]([O-])c1ccc2ccc3cccc4ccc1c2c34
Potency [1]: inactive
Potency [2]: 0.863 µM (active)
Potency [5]: inactive
Potency [8]: inactive
Potency [9]: inactive

N#CC(Cl)Cl
Potency [1]: inactive
Potency [2]: inactive
Potency [4]: inactive
Potency [5]: inactive
Potency [6]: inactive
Potency [7]: inactive
Potency [8]: inactive

O=C1C=CC(=O)c2ccccc21
Potency [1]: 30.6 µM (active)
Potency [2]: 19.3 µM (active)
Potency [10]: 10.9 µM (active)
Potency [5]: 48.6 µM (active)
Potency [6]: 12.2 µM (active)
Potency [7]: 15.4 µM (active)
Potency [8]: inactive
Potency [9]: 4.33 µM (active)

CN(CCCC(=O)c1cccnc1)N=O
Potency [1]: inactive
Potency [2]: inactive
Potency [10]: inactive
Potency [5]: inactive
Potency [6]: inactive
Potency [7]: inactive
Potency [8]: inactive

CCOP(=O)(NC(C)C)Oc1ccc(SC)c(C)c1 (configuration not stated)
Potency [1]: inactive
Potency [2]: 27.3 µM (active)
Potency [4]: inactive
Potency [5]: inactive
Potency [6]: inactive
Potency [8]: inactive

CC(C)(C)OO
Potency [1]: inactive
Potency [2]: inactive
Potency [5]: inactive
Potency [6]: inactive
Potency [8]: inactive
Potency [9]: inactive
